# Assay results reported in ChEMBL document CHEMBL1961873, “Compounds: GSK PKIS; Assays: Nanosyn kinase panel” (2012).
# Legend:
# [1] = molecular target: T1, Inhibitor of nuclear factor kappa-B kinase subunit epsilon (Homo sapiens) (UniProt Q14164); conditions: at 1 µM;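 also: reported values are averaged percent inhibition figures against human IKKε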
# T1 sequence (whole entry): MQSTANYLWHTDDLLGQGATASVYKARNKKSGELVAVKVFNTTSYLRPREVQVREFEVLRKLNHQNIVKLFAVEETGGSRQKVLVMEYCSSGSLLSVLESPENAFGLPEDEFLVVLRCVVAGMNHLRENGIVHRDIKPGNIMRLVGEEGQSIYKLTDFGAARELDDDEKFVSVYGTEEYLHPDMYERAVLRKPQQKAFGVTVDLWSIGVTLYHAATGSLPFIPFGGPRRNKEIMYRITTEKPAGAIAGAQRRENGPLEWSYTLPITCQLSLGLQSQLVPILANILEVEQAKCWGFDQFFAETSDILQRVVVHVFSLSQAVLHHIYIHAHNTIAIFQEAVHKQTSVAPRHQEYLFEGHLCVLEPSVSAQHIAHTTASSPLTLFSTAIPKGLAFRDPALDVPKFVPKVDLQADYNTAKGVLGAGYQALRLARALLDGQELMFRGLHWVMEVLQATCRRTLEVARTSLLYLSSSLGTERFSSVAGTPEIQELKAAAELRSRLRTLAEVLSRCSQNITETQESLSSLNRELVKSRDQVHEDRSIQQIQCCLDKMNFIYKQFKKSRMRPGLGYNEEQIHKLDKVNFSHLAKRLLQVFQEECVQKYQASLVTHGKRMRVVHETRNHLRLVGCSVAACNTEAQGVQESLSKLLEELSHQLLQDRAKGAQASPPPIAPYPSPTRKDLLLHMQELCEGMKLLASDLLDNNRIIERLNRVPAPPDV
# [2] = molecular target: T2, Serine/threonine-protein kinase Nek1 (Homo sapiens) (UniProt Q96PY6); conditions: at 0.1 µM
# T2 sequence (whole entry): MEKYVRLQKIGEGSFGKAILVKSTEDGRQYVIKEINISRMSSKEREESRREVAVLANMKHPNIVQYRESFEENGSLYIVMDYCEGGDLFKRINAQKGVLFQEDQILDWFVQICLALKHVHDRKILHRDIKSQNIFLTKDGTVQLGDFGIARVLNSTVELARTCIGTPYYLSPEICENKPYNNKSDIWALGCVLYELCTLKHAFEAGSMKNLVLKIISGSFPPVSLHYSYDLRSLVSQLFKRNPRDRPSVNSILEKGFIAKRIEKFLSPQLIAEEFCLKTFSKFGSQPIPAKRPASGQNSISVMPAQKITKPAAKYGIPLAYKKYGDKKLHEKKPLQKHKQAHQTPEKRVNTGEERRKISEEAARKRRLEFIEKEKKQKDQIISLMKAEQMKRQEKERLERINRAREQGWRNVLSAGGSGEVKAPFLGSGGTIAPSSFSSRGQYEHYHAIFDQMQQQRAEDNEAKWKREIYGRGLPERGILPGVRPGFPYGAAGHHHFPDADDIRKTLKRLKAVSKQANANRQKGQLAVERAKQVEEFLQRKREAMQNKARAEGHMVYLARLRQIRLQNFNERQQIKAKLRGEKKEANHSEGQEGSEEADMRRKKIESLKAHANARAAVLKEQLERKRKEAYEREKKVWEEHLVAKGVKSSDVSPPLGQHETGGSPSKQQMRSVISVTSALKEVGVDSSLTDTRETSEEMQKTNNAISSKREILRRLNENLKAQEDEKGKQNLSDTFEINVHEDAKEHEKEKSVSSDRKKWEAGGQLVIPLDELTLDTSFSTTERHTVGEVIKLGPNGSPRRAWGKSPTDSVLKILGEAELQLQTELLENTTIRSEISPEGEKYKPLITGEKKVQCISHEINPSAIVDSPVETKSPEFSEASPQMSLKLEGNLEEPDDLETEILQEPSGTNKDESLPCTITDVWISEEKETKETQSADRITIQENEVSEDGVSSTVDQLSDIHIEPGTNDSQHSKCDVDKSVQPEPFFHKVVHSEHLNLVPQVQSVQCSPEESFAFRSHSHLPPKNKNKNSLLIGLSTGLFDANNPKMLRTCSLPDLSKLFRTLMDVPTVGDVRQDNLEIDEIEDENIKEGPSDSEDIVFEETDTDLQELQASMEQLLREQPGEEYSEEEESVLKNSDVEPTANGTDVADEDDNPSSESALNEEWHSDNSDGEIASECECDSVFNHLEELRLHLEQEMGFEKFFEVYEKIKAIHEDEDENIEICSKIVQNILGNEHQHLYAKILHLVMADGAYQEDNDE
# [3] = molecular target: T2, Serine/threonine-protein kinase Nek1 (Homo sapiens); conditions: at 1 µM
# [4] = molecular target: T3, Serine/threonine-protein kinase Nek2 (Homo sapiens) (UniProt P51955); conditions: at 0.1 µM
# T3 sequence (whole entry): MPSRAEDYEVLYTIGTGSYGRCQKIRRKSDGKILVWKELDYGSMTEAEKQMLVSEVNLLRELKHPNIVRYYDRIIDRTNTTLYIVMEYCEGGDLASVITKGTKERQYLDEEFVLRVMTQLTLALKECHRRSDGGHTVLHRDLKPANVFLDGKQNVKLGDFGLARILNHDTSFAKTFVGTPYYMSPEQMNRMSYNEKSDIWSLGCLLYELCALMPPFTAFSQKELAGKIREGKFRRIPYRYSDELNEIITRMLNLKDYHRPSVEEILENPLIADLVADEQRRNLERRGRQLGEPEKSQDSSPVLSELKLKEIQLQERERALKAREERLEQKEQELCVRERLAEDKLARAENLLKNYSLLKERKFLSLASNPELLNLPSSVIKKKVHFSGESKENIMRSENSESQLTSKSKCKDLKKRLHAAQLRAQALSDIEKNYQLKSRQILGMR
# [5] = molecular target: T3, Serine/threonine-protein kinase Nek2 (Homo sapiens); conditions: at 1 µM
# [6] = molecular target: Serine/threonine-protein kinase Nek6 (Homo sapiens) (UniProt Q9HC98); conditions: at 0.1 µM
# Chain of Serine/threonine-protein kinase Nek6 (Homo sapiens) (Q9HC98 whole entry): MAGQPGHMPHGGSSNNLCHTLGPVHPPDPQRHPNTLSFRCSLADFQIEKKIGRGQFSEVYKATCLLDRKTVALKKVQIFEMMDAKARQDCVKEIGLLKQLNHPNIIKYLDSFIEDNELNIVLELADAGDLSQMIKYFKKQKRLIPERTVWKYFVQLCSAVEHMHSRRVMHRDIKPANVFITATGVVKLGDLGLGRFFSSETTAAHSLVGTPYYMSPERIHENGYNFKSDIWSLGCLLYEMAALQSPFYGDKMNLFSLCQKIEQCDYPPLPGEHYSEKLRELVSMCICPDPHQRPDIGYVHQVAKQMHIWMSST
# [7] = molecular target: Serine/threonine-protein kinase Nek6 (Homo sapiens) (UniProt Q9HC98); conditions: at 1 µM
# [8] = molecular target: Serine/threonine-protein kinase Nek7 (Homo sapiens) (UniProt Q8TDX7); conditions: at 0.1 µM
# Chain of Serine/threonine-protein kinase Nek7 (Homo sapiens) (Q8TDX7 whole entry, looked up): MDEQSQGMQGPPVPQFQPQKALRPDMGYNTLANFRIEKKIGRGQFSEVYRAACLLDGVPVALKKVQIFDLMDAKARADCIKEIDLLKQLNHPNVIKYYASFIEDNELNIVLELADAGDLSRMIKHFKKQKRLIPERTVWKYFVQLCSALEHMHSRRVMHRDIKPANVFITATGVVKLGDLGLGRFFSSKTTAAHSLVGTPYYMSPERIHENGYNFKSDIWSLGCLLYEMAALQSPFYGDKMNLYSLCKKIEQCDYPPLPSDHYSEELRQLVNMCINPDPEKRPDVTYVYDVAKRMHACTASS
# [9] = molecular target: Serine/threonine-protein kinase Nek7 (Homo sapiens) (UniProt Q8TDX7); conditions: at 1 µM
# [10] = molecular target: T4, Serine/threonine-protein kinase Nek9 (Homo sapiens) (UniProt Q8TD19); conditions: at 0.1 µM
# T4 sequence (whole entry): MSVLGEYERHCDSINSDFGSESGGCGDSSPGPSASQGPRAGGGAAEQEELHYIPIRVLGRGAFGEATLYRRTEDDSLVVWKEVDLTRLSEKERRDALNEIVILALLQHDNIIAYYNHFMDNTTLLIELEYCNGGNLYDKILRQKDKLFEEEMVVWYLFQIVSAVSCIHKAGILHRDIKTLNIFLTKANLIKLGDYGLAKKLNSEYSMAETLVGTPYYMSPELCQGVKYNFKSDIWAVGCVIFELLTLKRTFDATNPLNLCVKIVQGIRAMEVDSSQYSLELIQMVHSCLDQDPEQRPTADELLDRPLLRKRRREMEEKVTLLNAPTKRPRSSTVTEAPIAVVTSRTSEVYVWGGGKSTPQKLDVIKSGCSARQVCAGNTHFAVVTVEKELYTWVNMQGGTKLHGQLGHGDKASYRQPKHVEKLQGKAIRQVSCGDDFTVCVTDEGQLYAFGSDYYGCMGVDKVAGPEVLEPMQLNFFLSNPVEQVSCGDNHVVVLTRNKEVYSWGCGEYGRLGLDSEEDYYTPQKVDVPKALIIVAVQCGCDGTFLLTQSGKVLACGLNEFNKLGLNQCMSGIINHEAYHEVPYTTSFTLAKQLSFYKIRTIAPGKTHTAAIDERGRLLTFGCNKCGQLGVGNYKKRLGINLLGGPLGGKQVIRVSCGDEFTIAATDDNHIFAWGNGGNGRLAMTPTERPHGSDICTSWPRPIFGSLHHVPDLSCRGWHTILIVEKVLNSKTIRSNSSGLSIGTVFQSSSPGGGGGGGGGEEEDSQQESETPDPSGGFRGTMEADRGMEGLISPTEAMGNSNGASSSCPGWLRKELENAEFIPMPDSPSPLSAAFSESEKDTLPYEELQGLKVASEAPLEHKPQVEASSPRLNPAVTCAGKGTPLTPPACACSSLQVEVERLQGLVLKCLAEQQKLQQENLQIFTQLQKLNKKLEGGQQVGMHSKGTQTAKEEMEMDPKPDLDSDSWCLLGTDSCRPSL
# [11] = molecular target: T4, Serine/threonine-protein kinase Nek9 (Homo sapiens); conditions: at 1 µM
# [12] = molecular target: Serine/threonine-protein kinase PLK1 (Homo sapiens) (UniProt P53350); conditions: at 0.1 µM
# Chain of Serine/threonine-protein kinase PLK1 (Homo sapiens) (P53350 whole entry): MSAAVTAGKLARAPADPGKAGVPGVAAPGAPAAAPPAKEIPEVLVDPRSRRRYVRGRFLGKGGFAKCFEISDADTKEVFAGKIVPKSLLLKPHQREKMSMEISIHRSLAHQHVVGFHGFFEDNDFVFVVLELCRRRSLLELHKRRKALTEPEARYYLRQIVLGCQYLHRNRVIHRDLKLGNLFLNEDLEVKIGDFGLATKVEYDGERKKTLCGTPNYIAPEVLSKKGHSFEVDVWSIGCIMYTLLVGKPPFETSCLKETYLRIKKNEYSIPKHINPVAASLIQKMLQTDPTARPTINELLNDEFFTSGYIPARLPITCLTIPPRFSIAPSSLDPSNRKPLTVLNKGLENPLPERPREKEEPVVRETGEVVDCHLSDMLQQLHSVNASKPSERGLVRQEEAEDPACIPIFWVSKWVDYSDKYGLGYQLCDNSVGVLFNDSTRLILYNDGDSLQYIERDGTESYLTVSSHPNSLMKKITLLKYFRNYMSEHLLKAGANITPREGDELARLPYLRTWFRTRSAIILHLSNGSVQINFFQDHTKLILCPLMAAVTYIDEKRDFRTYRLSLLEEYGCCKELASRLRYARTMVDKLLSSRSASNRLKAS
# [13] = molecular target: Serine/threonine-protein kinase PLK1 (Homo sapiens) (UniProt P53350); conditions: at 1 µM
# [14] = molecular target: T5, Dual specificity protein kinase TTK (Homo sapiens) (UniProt P33981); conditions: at 0.1 µM
# T5 sequence (whole entry): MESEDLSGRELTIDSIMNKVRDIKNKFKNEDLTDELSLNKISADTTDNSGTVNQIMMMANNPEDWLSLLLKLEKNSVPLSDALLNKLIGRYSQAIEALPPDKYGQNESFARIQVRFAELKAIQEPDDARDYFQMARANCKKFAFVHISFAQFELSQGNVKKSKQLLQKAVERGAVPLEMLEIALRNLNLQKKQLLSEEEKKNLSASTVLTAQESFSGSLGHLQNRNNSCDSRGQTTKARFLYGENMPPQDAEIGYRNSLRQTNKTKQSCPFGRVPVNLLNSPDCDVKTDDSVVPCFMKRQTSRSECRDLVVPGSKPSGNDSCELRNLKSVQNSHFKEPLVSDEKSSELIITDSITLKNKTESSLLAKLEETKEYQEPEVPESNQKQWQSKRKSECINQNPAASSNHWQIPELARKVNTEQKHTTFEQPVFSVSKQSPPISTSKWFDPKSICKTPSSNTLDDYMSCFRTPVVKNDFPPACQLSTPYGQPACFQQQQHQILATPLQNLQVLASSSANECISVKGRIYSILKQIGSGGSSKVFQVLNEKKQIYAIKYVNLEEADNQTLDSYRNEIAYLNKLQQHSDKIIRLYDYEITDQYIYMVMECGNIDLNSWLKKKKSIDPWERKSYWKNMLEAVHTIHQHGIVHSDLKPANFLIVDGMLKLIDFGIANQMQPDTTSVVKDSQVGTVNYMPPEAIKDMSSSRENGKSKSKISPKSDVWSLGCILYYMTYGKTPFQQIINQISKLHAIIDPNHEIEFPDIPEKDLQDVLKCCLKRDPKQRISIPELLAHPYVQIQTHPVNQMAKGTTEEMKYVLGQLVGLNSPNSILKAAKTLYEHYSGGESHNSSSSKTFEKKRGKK
# [15] = tested on: T6, Receptor-type tyrosine-protein kinase FLT3 (Homo sapiens), P36888 [D835Y]; conditions: at 1 µM
# T6 sequence (whole entry): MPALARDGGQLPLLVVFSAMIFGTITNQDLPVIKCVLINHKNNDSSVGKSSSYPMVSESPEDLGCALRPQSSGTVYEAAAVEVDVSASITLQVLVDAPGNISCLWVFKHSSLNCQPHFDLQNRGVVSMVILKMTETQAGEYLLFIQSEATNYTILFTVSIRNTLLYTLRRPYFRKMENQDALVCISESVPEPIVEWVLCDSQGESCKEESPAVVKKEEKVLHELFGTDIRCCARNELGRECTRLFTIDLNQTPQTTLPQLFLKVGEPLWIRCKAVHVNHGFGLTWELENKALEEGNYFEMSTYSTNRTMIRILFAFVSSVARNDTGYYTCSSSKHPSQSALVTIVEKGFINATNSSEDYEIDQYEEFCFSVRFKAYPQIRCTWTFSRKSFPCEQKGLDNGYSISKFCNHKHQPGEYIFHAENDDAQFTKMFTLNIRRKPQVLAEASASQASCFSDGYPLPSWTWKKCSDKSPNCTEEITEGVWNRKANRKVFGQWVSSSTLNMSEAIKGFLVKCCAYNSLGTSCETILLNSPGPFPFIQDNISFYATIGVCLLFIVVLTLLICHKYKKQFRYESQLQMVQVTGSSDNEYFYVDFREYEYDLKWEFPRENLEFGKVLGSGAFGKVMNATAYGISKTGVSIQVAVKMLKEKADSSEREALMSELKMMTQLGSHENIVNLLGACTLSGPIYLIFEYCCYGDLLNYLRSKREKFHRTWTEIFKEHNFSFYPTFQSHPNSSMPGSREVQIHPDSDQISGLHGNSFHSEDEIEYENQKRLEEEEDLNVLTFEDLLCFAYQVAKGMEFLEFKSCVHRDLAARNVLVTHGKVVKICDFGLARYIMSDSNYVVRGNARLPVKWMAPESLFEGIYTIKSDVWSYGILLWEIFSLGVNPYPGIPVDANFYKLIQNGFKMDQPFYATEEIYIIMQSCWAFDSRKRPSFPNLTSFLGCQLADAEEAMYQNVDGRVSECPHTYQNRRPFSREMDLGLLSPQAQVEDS
# [16] = molecular target: Vascular endothelial growth factor receptor 3 (Homo sapiens) (UniProt P35916); conditions: at 0.1 µM
# Chain of Vascular endothelial growth factor receptor 3 (Homo sapiens) (P35916 whole entry): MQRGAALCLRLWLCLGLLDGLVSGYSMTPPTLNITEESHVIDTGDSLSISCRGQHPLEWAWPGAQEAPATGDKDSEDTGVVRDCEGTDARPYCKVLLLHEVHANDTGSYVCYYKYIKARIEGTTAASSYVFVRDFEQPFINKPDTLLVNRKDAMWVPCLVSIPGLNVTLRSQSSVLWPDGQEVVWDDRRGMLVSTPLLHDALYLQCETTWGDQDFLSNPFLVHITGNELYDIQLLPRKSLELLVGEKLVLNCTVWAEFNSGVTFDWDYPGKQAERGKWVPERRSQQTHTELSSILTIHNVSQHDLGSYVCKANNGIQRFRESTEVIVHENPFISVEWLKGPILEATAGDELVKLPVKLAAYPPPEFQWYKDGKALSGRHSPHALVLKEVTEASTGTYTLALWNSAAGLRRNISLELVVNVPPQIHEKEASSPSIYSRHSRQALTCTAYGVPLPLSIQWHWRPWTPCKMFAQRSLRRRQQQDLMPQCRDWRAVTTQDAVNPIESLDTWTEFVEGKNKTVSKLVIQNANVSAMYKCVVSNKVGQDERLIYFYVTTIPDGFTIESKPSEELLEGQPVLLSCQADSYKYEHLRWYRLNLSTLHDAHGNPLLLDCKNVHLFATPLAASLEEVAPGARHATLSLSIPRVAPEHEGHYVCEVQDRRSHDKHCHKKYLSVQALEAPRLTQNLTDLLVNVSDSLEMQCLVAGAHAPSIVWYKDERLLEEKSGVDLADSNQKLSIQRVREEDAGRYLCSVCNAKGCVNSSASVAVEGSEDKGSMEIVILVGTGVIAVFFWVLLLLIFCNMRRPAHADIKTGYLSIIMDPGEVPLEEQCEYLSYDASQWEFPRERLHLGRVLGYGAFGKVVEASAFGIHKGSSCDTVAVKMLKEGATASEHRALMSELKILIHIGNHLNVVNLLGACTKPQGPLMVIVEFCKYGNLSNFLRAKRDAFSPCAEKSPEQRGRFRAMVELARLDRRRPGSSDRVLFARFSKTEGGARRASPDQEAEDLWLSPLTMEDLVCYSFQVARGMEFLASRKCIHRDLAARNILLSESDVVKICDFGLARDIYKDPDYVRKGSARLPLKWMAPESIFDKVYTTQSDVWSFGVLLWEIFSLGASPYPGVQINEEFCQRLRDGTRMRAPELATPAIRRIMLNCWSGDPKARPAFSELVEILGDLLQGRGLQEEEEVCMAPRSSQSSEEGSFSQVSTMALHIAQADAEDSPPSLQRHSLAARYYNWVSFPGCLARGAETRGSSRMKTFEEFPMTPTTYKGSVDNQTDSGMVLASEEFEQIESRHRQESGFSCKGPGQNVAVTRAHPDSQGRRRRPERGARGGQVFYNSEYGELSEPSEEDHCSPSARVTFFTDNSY
# [17] = molecular target: Vascular endothelial growth factor receptor 3 (Homo sapiens) (UniProt P35916); conditions: at 1 µM
# [18] = molecular target: Macrophage colony-stimulating factor 1 receptor (Homo sapiens) (UniProt P07333); conditions: at 0.1 µM
# Chain of Macrophage colony-stimulating factor 1 receptor (Homo sapiens) (P07333 whole entry): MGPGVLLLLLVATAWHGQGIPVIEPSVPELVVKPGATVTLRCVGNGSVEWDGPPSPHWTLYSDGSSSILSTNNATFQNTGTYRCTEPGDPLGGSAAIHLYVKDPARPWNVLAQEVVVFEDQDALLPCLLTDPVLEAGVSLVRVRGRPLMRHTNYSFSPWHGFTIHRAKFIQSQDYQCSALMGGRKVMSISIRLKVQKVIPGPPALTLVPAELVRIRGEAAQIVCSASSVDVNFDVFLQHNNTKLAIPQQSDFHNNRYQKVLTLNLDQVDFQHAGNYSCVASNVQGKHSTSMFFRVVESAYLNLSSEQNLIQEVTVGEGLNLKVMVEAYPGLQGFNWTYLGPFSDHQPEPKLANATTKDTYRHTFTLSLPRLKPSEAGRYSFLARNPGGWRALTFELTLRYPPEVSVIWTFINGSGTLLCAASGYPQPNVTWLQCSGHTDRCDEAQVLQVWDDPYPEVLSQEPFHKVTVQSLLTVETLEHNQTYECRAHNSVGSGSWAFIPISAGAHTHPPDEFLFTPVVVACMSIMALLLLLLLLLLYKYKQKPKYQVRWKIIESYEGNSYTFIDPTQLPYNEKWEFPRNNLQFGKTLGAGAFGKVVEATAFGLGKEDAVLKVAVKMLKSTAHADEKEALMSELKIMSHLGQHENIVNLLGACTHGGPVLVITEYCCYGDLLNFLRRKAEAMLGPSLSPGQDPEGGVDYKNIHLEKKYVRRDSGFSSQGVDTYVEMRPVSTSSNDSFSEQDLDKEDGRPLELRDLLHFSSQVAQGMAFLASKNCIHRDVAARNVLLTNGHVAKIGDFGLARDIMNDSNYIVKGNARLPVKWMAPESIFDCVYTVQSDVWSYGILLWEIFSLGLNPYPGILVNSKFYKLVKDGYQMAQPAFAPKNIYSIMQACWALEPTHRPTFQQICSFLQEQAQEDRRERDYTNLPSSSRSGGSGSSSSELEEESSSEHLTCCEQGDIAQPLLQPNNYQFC
# [19] = molecular target: Macrophage colony-stimulating factor 1 receptor (Homo sapiens) (UniProt P07333); conditions: at 1 µM
# [20] = molecular target: Tyrosine-protein kinase Fyn (Homo sapiens) (UniProt P06241); conditions: at 0.1 µM
# Chain of Tyrosine-protein kinase Fyn (Homo sapiens) (P06241 2-537 limits assumed): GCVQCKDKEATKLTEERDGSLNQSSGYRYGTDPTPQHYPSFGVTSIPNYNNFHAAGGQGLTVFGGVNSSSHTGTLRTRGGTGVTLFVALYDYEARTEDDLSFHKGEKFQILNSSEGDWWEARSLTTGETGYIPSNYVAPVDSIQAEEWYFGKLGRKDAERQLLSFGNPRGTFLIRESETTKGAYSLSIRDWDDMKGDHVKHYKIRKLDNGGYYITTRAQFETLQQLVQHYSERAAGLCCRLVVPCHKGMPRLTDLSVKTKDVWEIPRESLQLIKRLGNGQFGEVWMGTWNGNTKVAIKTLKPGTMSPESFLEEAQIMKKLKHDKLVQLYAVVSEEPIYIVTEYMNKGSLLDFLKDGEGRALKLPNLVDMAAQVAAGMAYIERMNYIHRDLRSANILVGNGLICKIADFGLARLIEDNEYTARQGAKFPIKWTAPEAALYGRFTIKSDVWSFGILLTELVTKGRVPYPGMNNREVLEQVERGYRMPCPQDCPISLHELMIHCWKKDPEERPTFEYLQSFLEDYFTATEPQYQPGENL
SMILES,inhibition [1] [%],inhibition [2] [%],inhibition [3] [%],inhibition [4] [%],inhibition [5] [%],inhibition [6] [%],inhibition [7] [%],inhibition [8] [%],inhibition [9] [%],inhibition [10] [%],inhibition [11] [%],inhibition [12] [%],inhibition [13] [%],inhibition [14] [%],inhibition [15] [%],inhibition [16] [%],inhibition [17] [%],inhibition [18] [%],inhibition [19] [%],inhibition [20] [%]
CCCN(CCS(C)(=O)=O)Cc1ccc(-c2ccc3ncnc(Nc4ccc(OCc5cccc(F)c5)c(Cl)c4)c3c2)o1,1.08,2.4,2.96,3.32,3.71,-0.2,0.97,3.69,3.24,6.94,4.13,1.28,1.62,2.14,0.99,-1.86,-0.27,0.78,1,1.13
COc1ccc2c(-c3ccnc(Nc4cccc(OC(F)(F)F)c4)n3)cnn2n1,26.7,3.61,6.35,5.13,4.77,3.21,4.5,3.37,4.57,5.79,10.2,3.05,3.9,5.81,15.6,4.15,5.87,7.22,33.3,2.72
CCn1c(-c2nonc2N)nc2cnc(Oc3cccc(NC(=O)c4ccc(N(C)C)cc4)c3)cc21,14.1,1.17,4.28,2.85,1.24,0.89,2.25,3.09,1.46,7.55,5.29,1.86,1.97,3.52,0.83,0.61,2.01,-0.02,0.23,1.66
